# Experimental data: PubChem BioAssay AID1446 (The Scripps Research Institute Molecular Screening Center, 2008)
# The whole screen tested about 220,000 compounds, of which about 2,400 (1.1%) were called active.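 Rule for the calls: active = inhibition above the campaign mean plus 3 SD over all tested compounds (cut at about 24% in these data); inactive = the rest.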 This excerpt belongs to a sample that is enriched for actives.
# Assay: reduced viability of JAK2V617F-dependent Ba/F3 cells, primary screen, JAK2V617F inhibitor project, cell-based, Ba/F3 EpoR-JAK2V617F, luminescence (AID 1446);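 note: cytokine-independent growth of Ba/F3 cells driven by EpoR plus mutant JAK2; 0% = DMSO-treated cells and 100% = JAK inhibitor I control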
# Conditions: ATP luminescence, at 5.6 µM, active compounds read high
row,Structure (SMILES),inhibition
1,O=c1[nH]c(=O)n(-c2ccc(F)cc2)c(O)c1C=NCCN1CCCCC1,0.16% (inactive)
2,CSc1nc2ccc(C)cc2c(=O)n1-c1cccnc1,3.49% (inactive)
3,CN(C)CC1Oc2ccccc2OC1(O)c1ccccc1 (stereo not given),91.1% (active)
4,O=C(O)COc1ccccc1/C=C1\C(=O)NC(=O)N(CCC2=CCCCC2)C1=O,-1.88% (inactive)
5,CNC(=O)O/N=C(\N)Cc1csc2ccc(Cl)cc12,1.27% (inactive)
6,CCOc1ccc(-c2cc(C)[n+](CCN(CC)CC)c(-c3ccc(OCC)cc3)c2)cc1,98.2% (active)
7,CN1CCN(/N=C/c2c[nH]c3ccccc23)CC1,-2.46% (inactive)
8,CC1(C)Cc2c(C#N)c(N3CCNCC3)nc(-c3ccco3)c2CS1,1.65% (inactive)
9,CC1=C2C(=O)C3C(CC=C4CC(OC5OC(O)C(O)C(O)C5CO)CCC43C)C2CCC12OC1CC(C)CNC1C2C (stereo not given),0.84% (inactive)
10,O=C1NC(=O)N(CCc2ccc(F)cc2)C(=O)/C1=C/C=C/c1ccccc1,1.28% (inactive)
11,Cn1c(O)c(C(=Nc2ccc(F)cc2)c2ccccc2)c(=O)n(C)c1=O,-3.28% (inactive)
12,O=c1[nH]c(CN2CC=C(c3ccccc3)CC2)nc2scc(-c3cccs3)c12,-4.83% (inactive)
13,CC1=CC(=Cc2sc3ccccc3[n+]2C)C=C(C)O1,101% (active)
14,CC1=C(C(=O)Nc2ccccc2)S(=O)(=O)CCO1,-1.56% (inactive)
15,CCCCCCCCCCCCn1ccc(=N)cc1,98.4% (active)
16,CCOc1cccc(=NC2CCCCC2)c2c(C)[nH]c(C)c12,34% (active)
17,O=c1[nH]c(=O)n(CCc2ccc(F)cc2)c(O)c1/C=N/N1CCCCC1,-0.8% (inactive)
18,COc1cc(OC)cc(C2(C#N)CCN(C)CC2)c1,-0.42% (inactive)
19,O=c1[nH]c(=O)n(CCc2ccccc2)c(O)c1/C=N/N1CCOCC1,-2.98% (inactive)
20,CCOP(=O)(OCC)C(NC(=O)NC)C(N)=O (stereo not given),3.57% (inactive)
21,CCCCC(=O)N/N=C/c1c(O)n(CCC2=CCCCC2)c(=O)[nH]c1=O,-0.19% (inactive)
22,COc1ccc(-n2c(-c3ccccc3)nc3ccccc3c2=O)cc1,0.29% (inactive)
23,Cc1cccc(NC(=O)OC2CN3CCC2CC3)c1 (stereo not given),2.6% (inactive)
24,CCOP(=O)(OCC)C(NC(=O)c1ccc(OC)cc1)C(Cl)(Cl)Cl (stereo not given),1.2% (inactive)
25,Cc1ccc(CN2CCCC(C(=O)c3ccc4c(c3)OCO4)C2)cc1C (stereo not given),-3.5% (inactive)
